Results: PubChem BioAssay (Tox21)
Inconclusive results are not listed. Entries that show only a call come without a potency. More than one record can exist for a structure, and the calls need not agree. Active and inactive are the calls of the source. Unless noted, the call rests on the fitted dose curve; in most records, active means well fitted curve in the direction sought with a large enough effect in the repeat runs; inconclusive means weak or mixed curves; inactive means no such curve, though single readings can be large; an effect the other way counts as inactive or inconclusive.

Assays:
[1] = target: Progesterone receptor (Homo sapiens) (UniProt P06401); assay: qHTS assay to identify small molecule agonists of the progesterone receptor (PR) signaling pathway (AID 1346784; calls by dose curve; further: nearly all actives have a fitted effect of over 30% in size)
Outline: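 Compounds were tested for PR agonism in HEK 293T cells bearing a beta-lactamase gene under UAS control. Treatment lasted 16 hr at 37C; signal came from fluorescence of a FRET substrate.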

[2] = target: Progesterone receptor (Homo sapiens) (UniProt P06401); assay: qHTS assay to identify small molecule antagonists of the progesterone receptor (PR) signaling pathway (AID 1346795; active means well fitted inhibition curve with a large enough effect in the signal ratio in the repeat runs, not every such curve was filed as active; the % refers to the signal ratio; further: potency means the concentration at half of the fitted maximal effect)
Outline: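 In HEK293T cells bearing the PR-UAS-bla reporter, compound effects on promegestone-driven (1 nM) beta-lactamase expression are assessed after 16 hr using a fluorescent FRET substrate incubated 2 hr at room temperature.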

[3] = qHTS assay to identify small molecule antagonists of the progesterone receptor (PR) signaling pathway - cell viability counter screen (AID 1346798); further: series mostly up to about 92 µM; nearly all actives have a fitted effect of over 50% in size
Outline: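 Following a 4 hr attachment, PR-UAS-bla HEK293T cells in charcoal-stripped FBS medium were exposed to compounds with R5020 for 16 hr; CellTiter-Glo was added and luminescence read after 30 min at room temperature.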

[4] = qHTS assay to identify small molecule agonists of the progesterone receptor (PR) signaling pathway - cell viability counter screen (AID 1346799; calls by dose curve; further: nearly all actives have a fitted effect of over 45% in size)
Outline: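 Here, 3,000 PR-UAS-bla HEK293T cells per well were treated with compounds for 16 hr after a 6 hr preincubation at 37C and 5% CO2; cell viability is the CellTiter-Glo luminescence signal.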

[5] = qHTS assay to identify small molecule antagonists of the TGF-beta/Smad signaling pathway - cell viability counter screen (AID 1346824); further: nearly all actives have a fitted effect of over 50% in size
Outline: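 SBE-bla HEK 293T cells, incubated overnight, then compound plus 0.25 ng/mL TGF-beta1 (stock added) for 5 hr at 37 C. Viability was read in the same wells by CellTiter-Glo luminescence after 30 min at room temperature.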

[6] = qHTS assay to identify small molecule agonists of the TGF-beta/Smad signaling pathway - cell viability counter screen (AID 1346829); further: top concentration of the series differs between compounds; nearly all actives have a fitted effect of over 45% in size
Outline: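 Compound-treated SBE-bla HEK 293T cells (5 hr, 37 C) were assessed for viability with CellTiter-Glo in parallel with the reporter read.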

[7] = qHTS assay to identify small molecule agonists of the TGF-beta/Smad signaling pathway (AID 1346859; active means well fitted activation curve with a large enough effect in the signal ratio in the repeat runs, not every such curve was filed as active; the % refers to the signal ratio; further: series mostly up to about 77 µM)
Outline: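 Each well held 4,000 SBE-bla HEK 293T cells incubated overnight before compound addition; 5 hr later the cleavable FRET substrate went on for 2 hr at room temperature, and fluorescence was read at two emissions.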

[8] = target: Thyrotropin-releasing hormone receptor (Homo sapiens) (UniProt P34981); assay: qHTS assay to identify small molecule antagonists of the thyrotropin-releasing hormone receptor (TRHR) signaling pathway (AID 1346877; active means well fitted inhibition curve with a large enough effect in the repeat runs, not every such curve was filed as active; further: series mostly up to about 51 µM)
Outline: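 Screening used HEK293 cells engineered with TRHR, with a brief 5 min room-temperature compound exposure preceding addition of TRH to 1 nM. The read-out was kinetic calcium-dye fluorescence, concentration-response from 15 doses in triplicate.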

[9] = target: Thyrotropin-releasing hormone receptor (Homo sapiens) (UniProt P34981); assay: qHTS assay to identify small molecule agonists of the thyrotropin-releasing hormone receptor (TRHR) signaling pathway (AID 1346891; calls by dose curve; further: series mostly up to about 58 µM)
Outline: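 Screening of agonists relied on calcium signalling in HEK293 cells expressing human TRHR: dye loading 2 h at 37 °C preceded compound addition and a 3-min fluorescence time course.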

[10] = Human pregnane X receptor (PXR) small molecule agonists, qHTS cell viability counter screen (AID 1346977); further: nearly all actives have a fitted effect of over 50% in size; further: potency means the concentration at half of the fitted maximal effect
Outline: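 Tox21 qHTS format; PXR-Luc HepG2, 2,000/well, charcoal-stripped FBS 5%. Cpd exposure 24hr. Read: CellTiter-Fluor fluorescence, multiplexed with luciferase.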

Chain of Progesterone receptor (Homo sapiens) (P06401 whole entry, looked up): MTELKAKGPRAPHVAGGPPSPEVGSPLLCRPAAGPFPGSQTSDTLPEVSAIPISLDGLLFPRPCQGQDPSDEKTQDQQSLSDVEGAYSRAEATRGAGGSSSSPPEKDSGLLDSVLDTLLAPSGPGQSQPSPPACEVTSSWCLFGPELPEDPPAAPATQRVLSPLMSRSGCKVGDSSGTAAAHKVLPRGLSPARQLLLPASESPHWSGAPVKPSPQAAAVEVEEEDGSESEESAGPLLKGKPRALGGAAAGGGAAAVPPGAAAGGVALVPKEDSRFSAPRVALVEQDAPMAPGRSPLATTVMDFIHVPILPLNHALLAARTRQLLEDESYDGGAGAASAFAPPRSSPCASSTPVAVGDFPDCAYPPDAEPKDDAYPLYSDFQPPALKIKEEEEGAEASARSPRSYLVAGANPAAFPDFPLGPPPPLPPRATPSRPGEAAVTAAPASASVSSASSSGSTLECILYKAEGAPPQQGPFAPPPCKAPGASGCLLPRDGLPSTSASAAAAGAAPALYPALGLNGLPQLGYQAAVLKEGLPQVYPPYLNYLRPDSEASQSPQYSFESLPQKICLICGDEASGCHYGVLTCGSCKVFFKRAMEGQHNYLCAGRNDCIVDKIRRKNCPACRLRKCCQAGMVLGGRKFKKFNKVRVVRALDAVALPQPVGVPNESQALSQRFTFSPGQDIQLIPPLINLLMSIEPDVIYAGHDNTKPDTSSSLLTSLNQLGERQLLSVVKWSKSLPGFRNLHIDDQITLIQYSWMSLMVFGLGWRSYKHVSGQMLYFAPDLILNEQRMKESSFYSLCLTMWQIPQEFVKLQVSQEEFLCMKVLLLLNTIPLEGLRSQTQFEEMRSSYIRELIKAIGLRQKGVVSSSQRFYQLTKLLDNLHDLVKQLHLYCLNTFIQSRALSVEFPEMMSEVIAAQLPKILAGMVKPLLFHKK
Chain of Thyrotropin-releasing hormone receptor (Homo sapiens) (P34981 whole entry, looked up): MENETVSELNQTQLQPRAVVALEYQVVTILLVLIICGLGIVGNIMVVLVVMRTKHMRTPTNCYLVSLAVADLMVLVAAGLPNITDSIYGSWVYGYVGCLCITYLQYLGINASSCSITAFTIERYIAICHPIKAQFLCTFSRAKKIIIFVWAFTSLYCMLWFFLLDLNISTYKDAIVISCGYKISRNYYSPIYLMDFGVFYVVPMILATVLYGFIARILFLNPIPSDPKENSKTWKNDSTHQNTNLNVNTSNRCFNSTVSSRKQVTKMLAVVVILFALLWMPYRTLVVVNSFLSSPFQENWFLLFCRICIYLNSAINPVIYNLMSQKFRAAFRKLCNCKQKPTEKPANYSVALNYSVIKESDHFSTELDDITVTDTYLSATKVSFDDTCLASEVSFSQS

Structure (SMILES)	Potency [1]	Potency [2]	outcome [3]	outcome [4]	outcome [5]	outcome [6]	outcome [7]	outcome [8]	outcome [9]	Potency [10]
N[C@H](Cc1c[nH]c2ccccc12)C(=O)O	inactive	inactive	inactive	inactive	inactive	inactive	inactive	inactive	inactive	inactive
CCCCCCO	inactive	inactive	inactive	inactive	inactive	inactive	inactive	inactive	inactive	inactive
COCCOC(=O)c1ccccc1C(=O)OCCOC	inactive	inactive	inactive	inactive	inactive	inactive	inactive	inactive	inactive	inactive
Cc1ccc(S(=O)(=O)N=C=O)cc1	inactive	inactive	inactive	inactive	inactive	inactive	inactive	inactive	inactive	28.2 µM (active) and inactive
CCCCCCC=O	inactive	inactive	inactive	inactive	inactive	inactive	inactive	inactive	inactive	inactive
CCCCC(C=O)CC (stereo not given)	inactive	inactive	inactive	inactive	inactive	inactive	inactive	inactive	inactive	inactive
O=C(O)c1ccc(S(=O)(=O)N(Cl)Cl)cc1	inactive	inactive	inactive	inactive	inactive	inactive	inactive	inactive	inactive	inactive
CCCOC(=O)c1ccccc1	inactive	inactive	inactive	inactive	inactive	inactive	inactive	inactive	inactive	inactive
CC(=O)c1ccc(O)cc1	inactive	inactive	inactive	inactive	inactive	inactive	inactive	inactive	inactive	inactive
C=CC(=O)OCCC(=O)O	inactive	inactive	inactive	inactive	inactive	inactive	inactive	inactive	inactive	inactive
O=C1C(c2[nH]c3ccccc3c2O)=Nc2ccccc21	inactive	inactive	inactive	inactive	inactive	inactive	inactive	inactive	inactive	inactive
CCO[Si](CCC#N)(OCC)OCC	inactive	inactive	inactive	inactive	inactive	inactive	inactive	inactive	inactive	inactive
CC1(C)S[C@@H]2[C@H](NC(=O)COc3ccccc3)C(=O)N2[C@H]1C(=O)O	inactive	inactive	inactive	inactive	inactive	inactive	inactive	inactive	inactive	inactive
N#Cc1ccccc1	inactive	inactive	inactive	inactive	inactive	inactive	inactive	inactive	inactive	inactive
C=C(C)C(=O)OCC(C)C	inactive	inactive	inactive	inactive	inactive	inactive	inactive	inactive	inactive	39.8 µM (active) and inactive
C=CCCCCCCCCC(=O)O	inactive	inactive	inactive	inactive	inactive	inactive	inactive	inactive	inactive	inactive
OCc1ccccc1	inactive	inactive	inactive	inactive	inactive	inactive	inactive	inactive	inactive	inactive
O=C(O)CCCCCCCCC(=O)O	inactive	inactive	inactive	inactive	inactive	inactive	inactive	inactive	inactive	inactive
O=C(O)c1ccc(C(=O)O)c(C(=O)O)c1	inactive	inactive	inactive	inactive	inactive	inactive	inactive	inactive	inactive	inactive
O=C1c2ccccc2CCc2ccccc21	inactive	27.9 µM (active)	inactive	inactive	inactive	inactive	inactive	inactive	inactive	inactive
CCCCCCCCCCO	inactive	inactive	inactive	inactive	inactive	inactive	inactive	inactive	inactive	inactive
O=[N+]([O-])c1ccc2nc[nH]c2c1	inactive	inactive	inactive	inactive	inactive	inactive	inactive	inactive	inactive	inactive
CC1(C)OC[C@@H]2O[C@@]3(C(=O)O)OC(C)(C)O[C@H]3[C@@H]2O1	inactive	inactive	inactive	inactive	inactive	inactive	inactive	inactive	inactive	inactive
COc1ccc(CCC(C)=O)cc1	inactive	inactive	inactive	inactive	inactive	inactive	inactive	inactive	inactive	inactive
CC(=O)OC1CC(C)OC(C)O1 (stereo not given)	inactive	inactive	inactive	inactive	inactive	inactive	inactive	inactive	inactive	inactive
